# Source: PubChem BioAssay (Broad Institute)
# Wnt act: Wnt/beta-catenin pathway activation | Wnt/beta-catenin reporter cell assay, activator, plate reader | activation, % at 9.35 µM | 300,000 compounds, 1.2% hits; in the data active = activation above about 30%, passing the limit was not always enough; inconclusive = no clear call, values can overlap the other calls;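 note: 0% = neutral control wells and 100% = positive control wells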
# MITF TRPM1 HTS: activators of MITF-driven TRPM1 promoter activity in SK-MEL-5 cells; SK-MEL-5 TRPM1-promoter luciferase, 24 h; % of positive control, neutral wells = 0; 300,000 compounds, 0.75% hits; AID 588334; activation, % at 12.5 µM;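 active = mean activation of at least 80% with every replicate also reaching 80%; inconclusive = mean reaches 80% but some replicate falls short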;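 note: 0% = neutral control wells and 100% = parthenolide positive control wells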
# esBAF inh: SWI/SNF esBAF complex inhibition. mouse ES cells, Bmi1-luciferase knock-in reporter, 24 h; 100% = twice the neutral-well signal. reporter increase, % at 12.5 µM. 350,000 compounds, 2% hits. AID 602393; in the data active = activation above about 40%; inconclusive = no clear call, values can overlap the other calls;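 note: 0% = median of the plate's neutral control wells and 100% = double that signal; a rise in the Bmi1 reporter signal indicates esBAF inhibition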
# HSF1 inh: HSF1 inhibition | NIH3T3-HGL HSE-luciferase, MG132-induced, luminescence 8 h; hits give low values | activity change, negative = inhibition, % at 7.5 µM (by protocol) | 300,000 compounds, 0.77% hits | AID 2098;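 active = more than half of replicate wells show activity change below -50%, luminescence cut by over half; inconclusive = some wells, but at most half, below -50%; inactive = no replicate well below -50%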;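 note: luciferase reports HSF-1 transcriptional activity via heat shock element; 0% = median of DMSO wells and -100% = zero luminescence signal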
# HSF1 activator: increases HSF-1 driven luciferase reporter signal | NIH3T3-HGL HSF-1 luciferase reporter, MG132, 8 h; 100% = twice DMSO control signal | activation, % at 9 µM | 300,000 compounds, 1.7% hits | AID 504408;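 active = mean replicate activation of at least 50% with a set share of replicates each reaching 50%; inconclusive = only one of those two conditions met; inactive = mean below 50% and too few replicates reaching it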;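 note: 0% = median of the neutral control wells and 100% = twice that signal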
# Active calls of the source: *; ? = inconclusive; nt = no result shown. This is a sample that favours compounds with a hit; in the whole collection about 3.9% have one here.
SMILES,Wnt act,MITF TRPM1 HTS,esBAF inh,HSF1 inh,HSF1 activator
C[C@H]1CN([C@@H](C)CO)C(=O)Cc2cc(NC(=O)Cc3ccccc3)ccc2O[C@H]1CN(C)S(C)(=O)=O,nt,nt,2,nt,nt
Cc1noc(C)c1NC(=O)N(C)C[C@@H]1OCCCC[C@@H](C)Oc2ccc(NC(=O)Cc3ccccc3)cc2C(=O)N([C@@H](C)CO)C[C@H]1C,nt,nt,11,nt,nt
C=C(C)CNC(=S)Nc1nc2c(cc1C(=O)OCC)CCCC2,30,83*,62*,36,60*
CC(C)NC(=O)N[C@@H]1CC[C@@H](CC(=O)O)O[C@@H]1CO,nt,nt,-6,nt,nt
CCS(=O)(=O)Nc1ccc2c(c1)C(=O)N(C)C[C@@H](OC)[C@H](C)CN(CC1CCCC1)[C@@H](C)CO2,nt,nt,-2,nt,nt
CCS(=O)(=O)N1Cc2ccccc2CC1C(=O)Nc1nc(C)cs1 (centres undefined),5,20,nt,-16,-9
COc1ccc(-c2coc3cc(O)ccc3c2=O)cc1OC,nt,39,59*,11,10
O=C(NC(=S)N1CCN(Cc2ccccc2)CC1)c1cccnc1,-15,3,3,-10,-1
O=C(CNC(=O)C12CC3CC(CC(C3)C1)C2)NC1=NCCS1,3,0,0,-12,-14
O=C1c2ccccc2C(=O)N1CCSc1ccccc1,nt,nt,50*,65,103*
CCC1CCCCN1C(=O)c1cc2c(=O)n3cccc(C)c3nc2s1 (centres undefined),nt,11,37,-64*,-68
Cc1ccc(NC2OC(CO)C(O)C2O)cc1[N+](=O)[O-] (centres undefined),nt,12,nt,30,72*
C[C@@H]1CN([C@H](C)CO)C(=O)Cc2cc(NC(=O)Cn3cnnn3)ccc2O[C@H]1CN(C)C(=O)Nc1ccccc1,nt,nt,2,nt,nt
CC(=O)c1ccc(N=Nc2ccc(N)cc2)cc1,34*,15,-39,11,29
c1ccc(-c2nn3c(-c4ccccc4)nnc3s2)cc1,nt,nt,0,12,40
O=C(C[C@H]1CC[C@H](NC(=O)c2cccnc2)[C@@H](CO)O1)NCCN1CCCCC1,nt,nt,1,nt,nt
N=C1S/C(=C\c2ccco2)C(=O)N1c1ccc2c(c1)OCO2,3,29,9,13,32
Cc1ccc(-n2nc3c4c(cccc4c2=O)-c2ccccc2-3)cc1,nt,2,1,-16,1
Clc1ccsc1-c1csc(-c2cccnc2)n1,nt,11,70*,26,29
Cc1ccc(C)c(NC(=O)CSc2nnc(CSc3nc(C)cc(C)n3)n2Cc2ccco2)c1,-4,0,3,15,66*
c1ccc(-c2cccc(-c3ccccc3)n2)cc1,7,51,44*,15,10
COc1cccc(NC(=O)CSc2nnc(-c3ccc(C)cc3)o2)c1,20,45,60*,1,11
COC(=O)c1ccc(NC(=O)CSc2nccn2CCc2ccccc2)cc1,9,66,46*,15,21
O=[N+]([O-])c1ccc(C=CC=Cc2ccccc2)cc1,0,nt,56*,nt,nt
O=C(Nc1nnc([C@@H]2C[C@H](O)[C@@H](CO)O2)s1)Nc1ccccc1F,39*,nt,6,nt,nt
SMILES,Wnt act,MITF TRPM1 HTS,esBAF inh,HSF1 inh,HSF1 activator
C[C@@H]1CN([C@@H](C)CO)C(=O)c2cc(-c3cccc(F)c3)cnc2O[C@H]1CN(C)C(=O)C1CCC1,nt,nt,4,nt,nt
Cc1ccc(-c2cn(S(=O)(=O)c3ccc(C)cc3)nc2N)cc1,nt,-5,5,26,70*
COc1cccc(NC(=O)CSc2nnc(Cn3cnc([N+](=O)[O-])n3)n2C)c1,-10,1,nt,-3,2
CCOC(=O)c1c(NC(=O)CN2CCCc3ccccc32)sc(C(C)=O)c1C,nt,-8,nt,9,50*
COc1ccc(Cn2c(-c3ccco3)nc3oc4ccccc4c(=O)c3c2=O)cc1,7,nt,68*,-4,12
C[C@@H]1CN([C@H](C)CO)C(=O)c2cc(C3=CCCC3)cnc2O[C@@H]1CN(C)C(=O)CN1CCOCC1,nt,nt,-6,nt,nt
COc1ccc(NC(=O)Nc2ccc3c(c2)[C@@H]2C[C@H](CC(=O)N4CCCCC4)O[C@@H](CO)[C@@H]2O3)cc1,nt,nt,1,nt,nt
C=CCOc1c(Br)cc(/C=N/Nc2ccc(C(=O)O)cc2)cc1OCC,10,105*,nt,-53*,-53
O=C(CSc1nc2ccsc2c(=O)n1CC1CCC(C(=O)O)CC1)NCCc1ccc(Cl)cc1 (centres undefined),9,4,0,-6,14
COc1cc(OC)cc(C(=O)N(CCCN2C(=O)c3cccc4cccc(c34)C2=O)c2cccc(OC)c2)c1,1,-3,nt,37,59*
Cc1ccc(NC(=S)N(Cc2ccc(Cl)cc2)Cc2ccc(C(=O)O)cc2)cc1Cl,-1,-6,-4,52,74*
C[C@@H]1CN([C@H](C)CO)C(=O)c2cc(NS(C)(=O)=O)ccc2O[C@@H]1CN(C)C(=O)Nc1cccc2ccccc12,nt,nt,-2,nt,nt
O=C(c1ccco1)N1CCN(c2nc(C3CC3)nc3c2nnn3Cc2ccccc2Cl)CC1,nt,8,2,15,29
C[C@@H]1CN([C@@H](C)CO)C(=O)c2cc(NS(=O)(=O)c3cn(C)cn3)ccc2O[C@@H]1CN(C)C(=O)Nc1ccc2c(c1)OCO2,nt,nt,-4,nt,nt
C[C@@H]1CN([C@@H](C)CO)C(=O)c2cc(C#CC3(O)CCCC3)cnc2O[C@H]1CN(C)Cc1ccccn1,nt,nt,1,nt,nt
O=C(C1CC1)N1C[C@H]2[C@@H](c3ccccc31)[C@H](CO)N2C(=O)c1ccccc1,nt,nt,-3,nt,nt
O=C(Nc1cccnc1)c1ccc([N+](=O)[O-])s1,-1,-77,0,nt,nt
COc1cc(CCC(=O)OCn2nnc3ccccc3c2=O)cc(OC)c1OC,2,5,10,-81*,-84
Cc1ccc(C)c(OCCn2nnc3ccccc32)c1,0,nt,18,26,23
COc1ccccc1OCc1nnc(SCCN2CCOCC2)o1,nt,2,-13,21,58*
CCOc1cccc(C(=O)Nc2ccc(N(CC)CC)cc2)c1,nt,37,44*,11,14
Cc1ccc(-c2nc3ccc(Br)cn3c2Cc2cccc(Cl)c2)cc1,12,nt,43*,nt,nt
Cc1noc(C)c1NC(=O)Nc1ccc2c(c1)CC(=O)N([C@H](C)CO)C[C@@H](C)[C@H](CN(C)C(=O)Nc1ccccc1)O2,nt,nt,1,nt,nt
CC1CCCC(C)N1CCCNC(=O)c1ccc2nc(N3CCOCC3)sc2c1 (centres undefined),-1,4,-2,-2,-8
Cc1ccc(NC(=O)COc2ccc3c(c2)OCO3)c(Cl)c1,41*,98*,48*,nt,nt
COc1cccc(CNC(=O)[C@H]2[C@H](CO)[C@H]3Cn4c(ccc(C5=CCCCC5)c4=O)[C@@H]2N3)c1,nt,nt,1,nt,nt
CCOC(=O)CNc1ccc(C(=O)OCC)cc1[N+](=O)[O-],4,0,nt,-1,27
CCOC(=O)c1sc(NC(=O)c2ccc(CC)s2)nc1C,nt,31,51*,12,12
CC(C)(C)c1ccc(/C=C2\Oc3cc(OC(=O)N4CCOCC4)ccc3C2=O)cc1,0,5,nt,1,6
CN(C)C(=O)C[C@H]1CC[C@@H](NC(=O)c2ccc(F)cc2)[C@@H](CO)O1,nt,nt,3,nt,nt
